Compound activity from PubChem BioAssay.
Compounds with a hit are over-represented: about 19% of the library has one in this group of screens.
CHX counter: counter-screen for Shiga toxin inhibitors: cycloheximide protein synthesis inhibition. max response, %. cell reporter, cycloheximide protein synthesis inhibition counterscreen. 300,000 tested, 12% active; in the data active = max response mostly above about 13%, no sharp cut-off; inactive = mostly below about 14%; note: read at 38.3 µM for the half of the compounds with a filed dose; 0% is about no effect
Pf growth 96h: P. falciparum growth inhibition at 96 hours. 320,000 tested, 6.9% active. Potency, µM (highest dose often 28.7 µM), inactives show top-dose activity change, negative = inhibition, hits mostly inhibitors. P. falciparum luciferase reporter growth, 96 h; note: potency is the fitted concentration of half-maximal effect; % is set by controls: 0 for no effect and ±100 for the full control effect
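P. falciparum expressing integrated firefly luciferase grown in erythrocytes (2% hematocrit, 0.05% parasitemia final) with compounds for 96 hours at 37 C, 5% CO2. Growth inhibition read as loss of luminescence after adding luciferase detection reagent.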
Shiga toxin inh: Shiga toxin inhibition | Vero cells, Shiga toxin protein synthesis inhibition reporter | inhibition, % at 38.7 µM | 290,000 tested, 9.2% active | AID 2315; in the data active = inhibition mostly above about 28%, no sharp cut-off; inactive = mostly below about 43%; note: 0% is about no effect
Pf growth 48h: inhibits P. falciparum growth in the first generation, 48 h | P. falciparum luciferase growth in erythrocytes, 48 h | Potency, µM (series often up to 28.7 µM), inactives show at the top dose activity change, negative = inhibition, most hits filed as inhibitors | 310,000 tested, 5.9% active; note: potency is the fitted concentration of half-maximal effect; % is set by controls: 0 for no effect and ±100 for the full control effect
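First compound was added to culture medium, then infected red cells at 0.1% parasitemia and 2% hematocrit (final). After incubation at 37 C under 5% CO2, luciferase detection reagent was dispensed and light output recorded.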
AMA1 RON2 block: inhibitors of Plasmodium falciparum AMA1-RON2 interaction; 360,000 tested, 0.2% active; AlphaScreen AMA1-biotinylated RON2 peptide binding; AID 720542; Potency, µM (highest dose often 58.2 µM), for the others: at the highest dose activity change, negative = inhibition, usual class: inhibitors;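 note: potency is the fitted concentration of half-maximal effect; 0% = vehicle wells and -100% = peptide control; nearly all actives have a fitted effect of over 45% in size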
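AMA1 (3D7) with his tag at 25 nM final met compounds first, then biotinylated RON2 peptide at 25 nM; detection used donor plus acceptor beads, 10 µg/mL apiece, read by AlphaScreen after 30 min at room temperature.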
SARS PLpro yeast-1: SARS-CoV PLP inhibition in yeast; S. cerevisiae expressing SARS-CoV PLpro, growth rescue; Potency, µM (doses to about 32.9 µM), for inactives: top-dose activity, positive = growth rescue, most hits filed as activators; 330,000 tested, 0.19% active; AID 485353; calls by dose curve; note: potency is the fitted concentration of half-maximal effect; 0% is about no effect; nearly all actives have a fitted effect of over 55% in size
SARS PLpro yeast-2: Rescues yeast growth by inhibiting SARS-CoV PLpro. yeast expressing SARS-CoV PLpro, growth phenotype rescue. AID 652038. 1,000 tested, 19% active. calls only. shares compounds with SARS PLpro yeast-1; call rule not given here
* marks the source's active call; other numbers are inactive results; i = inactive; ? = inconclusive; / = not tested or not shown; + = active, no number; [ ] = remark or other dose. Unless noted, calls come from the whole dose curve; as a rule, active = well fitted curve in the direction sought with a large enough effect; inconclusive = small, poorly fitted or top-dose-only effect, or another doubt; inactive = no such curve, though single readings can be large; an effect the other way counts as inactive or inconclusive.

SMILES	CHX counter	Pf growth 96h	Shiga toxin inh	Pf growth 48h	AMA1 RON2 block	SARS PLpro yeast-1	SARS PLpro yeast-2
O=C(Nc1cc(-c2ccccc2)nn1C1CCCCC1)c1ccc(Cl)cc1	/	/	/	/	3.7%	?	i
CC(=O)NC(c1ccc(Cl)cc1Cl)c1ccc2cccnc2c1O (stereo not drawn)	-1.3	30.8%	-2.3	4.15µM*	-47.5%	?	i
Cc1ccc2c(c1)C1C=CCC1C(C(=O)NCCCN1CCOCC1)N2 (stereo not drawn)	/	/	/	/	-1.4%	/	/
C/C=C1\COC(C(=O)NCc2cccc(OC)c2OC)(C(F)(F)F)C=C1C=C(C)C (stereo not drawn)	-4.1	/	13.1	/	/	/	/
O=C(CSc1ccc(Cl)cc1)N1CCN(c2ncc(C(F)(F)F)cc2Cl)CC1	1.6	-13.3%	1.4	?	39.7%	-10.1%	/
CCCCn1c(N)c(N(CCC(C)C)C(=O)COC(=O)c2ccc([N+](=O)[O-])s2)c(=O)[nH]c1=O	/	/	/	/	8.7%	4.2%	/
COC(=O)c1ccccc1OCc1cccc(C)n1	-2.1	15.6%	-13.5	8.2%	0.0%	11.7%	/
CC(C)(C)CC(=O)Nc1nnc(SCC(=O)N2CCCCC2)s1	2.5	-13.8%	9.2	-15.4%	12.2%	0.6%	/
O=C(C(=O)N1CCN(c2ccccc2Cl)CC1)c1c[nH]c2ccccc12	-1.8	1.4%	-4.8	9.5%	-6.2%	-10.1%	/
O=C(O)c1ccc(N=NN2CCCCCC2)cc1	42.2*	7.6%	73.6*	138.6%	0.6%	12.6µM*	i
Nc1nc(SCc2ccccc2Cl)nc2nc3c(cc12)CCCC3	2.7	-17.4%	-2.9	?	31.4%	?	i
CCCCN1CC(N2CCN(C)CC2)CS1(=O)=O (stereo not drawn)	/	/	/	/	29.2%	/	/
O=C(NCC(c1ccco1)N1CCc2ccccc2C1)c1ccc(Cl)c([N+](=O)[O-])c1 (stereo not drawn)	/	0.5%	/	?	-10.3%	3.5%	/
COC(=O)Cn1c(CN2CCOCC2)nc2c1c(=O)n(C)c(=O)n2C	-0.8	32.7%	-4.2	27.2%	-0.8%	?	i
Cc1c(C(=O)N(C)Cc2ccccc2)oc2ccc(S(=O)(=O)N3CCCC3)cc12	-2.5	?	-23.0	?	-5.8%	-20.5%	/
CCOC(=O)CSc1nc2c(sc(=S)n2Cc2ccco2)c(=O)n1-c1ccccc1	-3.3	?	-15.4	?	-3.7%	?	i
CCOc1nc(C)cc(C)c1S(=O)(=O)c1cccc(C)c1	-1.2	0.0%	20.6	-25.1%	/	0.4%	/
CC(C)CNC(=S)NC(=O)c1ccccc1Cl	39.6*	37.3%	43.5*	31.4%	12.3%	?	i
Cc1cc(-n2ccnc2)n2c(nc3ccccc32)c1C#N	-2.4	-47.0%	-20.8	/	2.6%	?	?
Cc1nn(C)c(C)c1/C=C1/CC2C3CC=C4CC(O)CCC4(C)C3CCC2(C)C1=O (stereo not drawn)	-5.8	?	-2.1	?	?	12.6µM*	i
Cc1sc(NC(=O)c2ccco2)c(C(c2cccnc2)N2CCN(C)CC2)c1C (stereo not drawn)	-0.9	?	-10.4	?	-13.1%	-3.1%	/
CCCC(=O)NC(c1ccc(C)cc1)c1ccc2cccnc2c1O (stereo not drawn)	-0.8	32.5%	-6.0	3.7µM*	-20.4%	?	+
CCOc1ncccc1C(=O)OCC(=O)Nc1ccc2c(c1)OCO2	-1.2	2.9%	36.3	-17.7%	4.5%	-3.3%	/
Brc1cc2c(cc1C1Nc3ccccc3C3C=CCC31)OCO2 (stereo not drawn)	-0.5	6.8%	-15.4	?	-8.0%	-42.9%	/
O=C(OC1CCN(c2ncc(C(F)(F)F)cc2Cl)CC1)c1ccccc1	-3.6	55.7%	-12.6	32.1%	-2.1%	-9.2%	/
SMILES	CHX counter	Pf growth 96h	Shiga toxin inh	Pf growth 48h	AMA1 RON2 block	SARS PLpro yeast-1	SARS PLpro yeast-2
O=C(N/N=C/c1c(O)n(C2CC2)c(=S)[nH]c1=O)c1ccccc1O	25.4*	?	25.9	-12.6%	-20.5%	12.6µM*	i
C=CCc1cccc(/C=N/NC(=O)CCCNc2ccc(C)cc2)c1O	-10.1	?	-8.6	-7.6%	-12.6%	14.1µM*	+
CCNC(=O)n1cc(-n2cncn2)c(-c2ccc(Cl)cc2)n1	-1.8	33.8%	18.7	?	-3.8%	1.8%	/
O=C(CCN1CCOCC1)NC1CCCN(Cc2ccccc2F)C1 (stereo not drawn)	-1.6	7.9%	-13.1	3.2%	-0.2%	?	i
COc1ccc(N2CCN(C3CCCN(C(=O)C4=C(C)OCCO4)C3)CC2)cc1 (stereo not drawn)	-0.6	-20.4%	-5.2	5.1%	1.0%	?	i
CCN1C(=O)/C(=C2/C=CC=CN2C)OC1=S	1.8	-20.8%	5.3	4.4%	-4.6%	11.2µM*	i
CC(=O)NC(C)c1cc(Cl)c2cccnc2c1O (stereo not drawn)	/	?	/	?	/	?	i
COc1ccc(/C(N)=N/OC(=O)c2ccc(OC)c([N+](=O)[O-])c2)cc1OC	-2.6	32.0%[5.75 µM]	3.4	?	0.3%	-0.6%	/
CCCCC(=O)NC(c1ccc(N(CC)CC)cc1)c1ccc2cccnc2c1O (stereo not drawn)	-0.2	10.6%	-13.6	?	26.8%	3.98µM*	?
CCCCCn1c(SCC2CCCO2)nc2cc(C(=O)N3CCC(C(N)=O)CC3)ccc2c1=O (stereo not drawn)	-1.4	15.0%	-4.3	?	-3.7%	1.2%	/
CCCCCCN1CC(O)=C(c2nc3ccccc3[nH]2)C1=N	-2.4	-19.5%	11.9	10.4%	42.2%	3.5%	/
CCOc1cccc(C(=O)NCc2ccccc2)c1	7.1	12.3%	13.3	11.6%	22.6%	-0.1%	/
COc1cccc(NC(=S)NCc2cccnc2)c1	-3.5	?	18.3	3.9%	-7.6%	0.3%	/
COCCCNC(=O)C1CCN(S(=O)(=O)c2c(C)noc2/C=C\c2ccc(OC)cc2)CC1	-1.6	-10.0%	-15.3	?	-10.1%	0.0%	/
O=C(COC(=O)c1ccccc1C(=O)c1ccc(Cl)c([N+](=O)[O-])c1)NC1CCCCCC1	-2.6	-21.3%	-10.7	/	-7.5%	3.55µM*	+
CCC(=O)N1CCc2cc(Br)c(S(=O)(=O)CCC(=O)NCCc3ccccc3)cc21	/	/	/	/	-8.2%	/	/
C=CCNC(=O)C1CC2Cn3c(nc4cc(Cl)c(Cl)cc43)C2N1C (stereo not drawn)	/	43.1%	/	-27.1%	-2.5%	?	i
NNC(=O)/C(=N/Nc1ccccc1)S(=O)(=O)c1ccc(Cl)cc1	-4.8	11.7µM*	-14.0	9.28µM*	38.6%[2.32 µM]	?	i
Cc1ccc2c(c1)-c1nc3ccccc3cc1C2=NC1CCCCC1	55.2*	52.6%	85.4*	130.0%	-8.5%	?	i
